# DT40 TDP1 no CPT: qHTS for Inhibitors of human tyrosyl-DNA phosphodiesterase 1 (TDP1): qHTS in cells in absence of CPT. AID 686978, 2013. Potency, µM (highest dose often 46.2 µM), for inactives: top-dose activity change, negative = growth inhibition, usual class: inhibitors. DT40 Tdp1-/- hTDP1 cells, no CPT, ATP luminescence, 48 h. actives 15% (n = 420,000); further: on the % scale 0 is the no-effect control and ±100 the full control effect; nearly all actives have a fitted effect of over 55% in size
#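 A cellular qHTS used chicken DT40 cells lacking endogenous Tdp1 but carrying stably transfected human TDP1. Compounds were applied without camptothecin, and cell growth kinetics were judged by ATP-dependent luminescence after ≥48 hr.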
# ClpP mod: qHTS Assay for Activators of ClpP; ATP-dependent Clp protease proteolytic subunit (Bacillus subtilis (strain 168)), P80244; Potency, µM (highest dose often 57.5 µM), for the others: top-dose activity change, negative = active; actives 1.9% (n = 340,000); AID 651965, 2013; purified B. subtilis ClpP, FRET peptide cleavage, 20 min; active means well fitted falling curve with a large enough effect; inconclusive means small, poorly fitted or top-dose-only effect; inactive means no such curve, though single readings can be large or run the other way; further: the source files actives as falling curves though it sought activators and does not explain the sign; nearly all actives have a fitted effect of over 65% in size
#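 Purified B. subtilis ClpP, 10 microg/mL final in Tris/HCl pH8 with KCl, BSA, glycerol and Tween-20, cleaved an Abz/nitrotyrosine-quenched decapeptide. Fluorescence (ex 320, em 430) was read at 0 and 20 min at room temperature. Delta was normalized to 5.8 microM ADEP and DMSO/no-enzyme controls.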
# DT40 TDP1 CPT: DT40-hTDP1 cell growth loss with CPT; chicken DT40 Tdp1-/-;hTDP1 cells + 20 nM CPT, ATP luminescence, 48 h; Potency, µM (highest dose often 46.2 µM), for the others: at the top dose activity change, negative = growth inhibition, usual class: inhibitors; actives 12% (n = 420,000); AID 686979; further: on the % scale 0 is the no-effect control and ±100 the full control effect; nearly all actives have a fitted effect of over 55% in size
#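 Chicken DT40 Tdp1-/- cells complemented with human TDP1, 400 cells/well, exposed to compounds plus 20 nM camptothecin for at least 48 h at 37 C; viability read as ATP content by CellTiter-Glo luminescence.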
# TDP1 block: TDP1 (human) enzyme inhibition; recombinant TDP1, AlphaScreen DNA substrate cleavage; actives 0.28% (n = 350,000); Q9NUW8; Potency, µM (top dose mostly 130 µM), inactives show at the highest dose activity change, negative = inhibition, hits mostly inhibitors; further: on the % scale 0 is the no-effect control and ±100 the full control effect; nearly all actives have a fitted effect of over 40% in size
# Target sequence (Q9NUW8 whole entry, looked up): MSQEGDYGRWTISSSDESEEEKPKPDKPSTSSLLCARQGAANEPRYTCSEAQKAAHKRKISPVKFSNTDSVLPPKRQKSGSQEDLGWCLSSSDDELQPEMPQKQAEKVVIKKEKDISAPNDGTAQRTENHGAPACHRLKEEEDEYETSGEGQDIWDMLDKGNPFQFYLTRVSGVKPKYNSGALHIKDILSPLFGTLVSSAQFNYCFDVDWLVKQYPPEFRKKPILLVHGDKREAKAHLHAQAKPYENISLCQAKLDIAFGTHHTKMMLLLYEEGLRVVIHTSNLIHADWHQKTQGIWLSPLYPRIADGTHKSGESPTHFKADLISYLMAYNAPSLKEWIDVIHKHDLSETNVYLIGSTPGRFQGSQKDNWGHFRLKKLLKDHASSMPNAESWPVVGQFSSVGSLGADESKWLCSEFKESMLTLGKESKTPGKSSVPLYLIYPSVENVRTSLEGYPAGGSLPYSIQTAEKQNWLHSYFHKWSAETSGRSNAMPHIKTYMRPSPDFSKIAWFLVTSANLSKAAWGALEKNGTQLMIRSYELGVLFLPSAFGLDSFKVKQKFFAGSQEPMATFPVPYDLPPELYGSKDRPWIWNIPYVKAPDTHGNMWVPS
#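 Steps: enzyme plus compound, 15 min RT; add biotin/phosphotyrosine-FITC oligonucleotide (15 nM final), react 5 min; add donor/acceptor beads (10 ug/ml final), 10 min; read AlphaScreen. Tdp1 at 1 nM final.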
# Numbers without * were called inactive; ? = inconclusive; nt = not tested or not shown; [ ] = another dose, or the depositor's remark. Compounds with a hit are over-represented: about 17% of the library has one in this group of screens. Unless noted, the call rests on the fitted dose curve; in most records, active means well fitted curve in the direction sought with a large enough effect; inconclusive means small, poorly fitted or top-dose-only effect, or another doubt; inactive means no such curve, though single readings can be large; an effect the other way counts as inactive or inconclusive. Potency means the concentration at half of the fitted maximal effect.
SMILES,DT40 TDP1 no CPT,ClpP mod,DT40 TDP1 CPT,TDP1 block
O=C(NCc1ccccc1Cl)c1cc2c(s1)-c1ccc(Cl)cc1SC2,?,5%,?,3%
CC(C)c1ccc(NC(=O)c2ccc3c(c2)CCN3S(C)(=O)=O)cc1,8.2µM*,9%,21µM*,nt
CCN(CC)S(=O)(=O)c1cccc(C(=O)N/N=C/c2cc(OC)c(O)c(OC)c2)c1,?,-1%,-29%,-1%
CCOC(=O)OCC1OC(c2cc(C)cc(C)c2)C=CC1OC(=O)OCC (centres undefined),nt,nt,nt,8%[21 µM]
O=C(CSCc1ccccc1)N/N=C/c1cc2c(cc1Br)OCO2,18µM*,?,-74%,5%
CCOC(=O)C1CCN(C(=O)c2ccc3c(=O)n4c(nc3c2)CCCCC4)CC1,-3%,-3%,-5%,0%
COc1ccccc1/C=C/CN1CCCC(CO)(Cc2cccc(Cl)c2)C1 (centres undefined),23µM*,nt,?,-3%
COc1cccc(Cn2cnc(-c3ccccc3OC)c2-c2cc(C)cc(C)c2)c1,?,-11%,?,nt
Cc1nc(-c2cccc(F)c2)sc1CCNC(=O)C(=O)Nc1ccc2c(c1)OCO2,-18%,-6%,?,2%
CC1CCN(C2CC(=O)N(c3ccccc3)C2=O)CC1 (centres undefined),-15%,nt,21µM*,8%
C=CCn1c(SCC(=O)O)nnc1-c1cccs1,-15%,?,2%,-5%
COc1cccc(Nc2nc(N)nc(-c3oc4ccccc4c3C)n2)c1,8.2µM*,-8%,6.5µM*,5%
COC(=O)C1=CN(c2ccc(N3CCOCC3)cc2)C(N)=C(C#N)C1c1cccc(F)c1 (centres undefined),8.2µM*,-3%,?,nt
COc1ccc(-c2cn3c(n2)sc2cc(C(=O)Nc4cccc(SC)c4)ccc23)cc1,6.5µM*,4%,5.2µM*,1%
Cc1cc(C)c(OCC(=O)N(Cc2cccc(F)c2)Cc2ccco2)c(C)c1,18µM*,1%,15µM*,2%
O=C1C2C3C=CC(CC3)C2C(=O)N1c1ccc(Br)cc1[N+](=O)[O-] (centres undefined),-39%,nt,-10%,nt
CN(C)CCCNC(=O)CC1C[C@H](C(=O)N2CCOCC2)[C@@]2(CCC3CCCC3)c3[nH]c4ccccc4c3CCN2C1=O (some centres undefined),-16%,0%,-17%,1%
CC(=O)CSc1ncnc2c1oc1ccccc12,-16%,-3%,-5%,3%
CC(=O)c1cccc(NC(=O)c2cccc3ccccc23)c1,-4%,0%,-1%,4%
CN(C)C(=O)COC(=O)c1ccccc1OCC(=O)Nc1ccc(SC(F)F)cc1,9.2µM*,6%,?,-2%
Cc1ccc(C(=O)CSc2nc(C)cc(C)c2C(=O)Nc2cccc(C)c2)cc1,?,-5%,21µM*,-6%
COc1ccc(COC[C@H](C)[C@H](O[Si](C)(C)C)[C@@H](C)[C@H]2OC(=O)[C@H]2C)cc1,nt,nt,nt,9%
CC(C)(C)OC(=O)C[C@H]1C/C=C\C[C@@H](CC(=O)N[C@H](CO)Cc2ccccc2)C(=O)NC[C@H](c2ccccc2)OC1=O,23µM*,1%,?,1%
Cc1ccc2[nH]c(O)c(N=Nc3ccccc3[N+](=O)[O-])c2c1,5.8µM*,0%,8.2µM*,nt
Cc1cc(C)cc(-n2c(SCC(=O)NC3CCCCC3)nc3c([nH]c4ccccc43)c2=O)c1,?,-18%,16µM*,4%
SMILES,DT40 TDP1 no CPT,ClpP mod,DT40 TDP1 CPT,TDP1 block
COc1ccc(C(=O)NCc2ccc(-c3nc4ccccc4s3)cc2)cc1,-18%,-18%,1%,-2%
CC(NC(=O)c1ccc(N2Cc3ccccc3Oc3ncccc32)s1)c1ccccc1 (centres undefined),?,?,-21%,-3%
O=C(CCN1C(=O)/C(=C\c2ccccc2)SC1=S)Nc1ccc(C(=O)O)cc1,-2%,nt,7%,nt
COc1cc2c(=O)c(S(=O)(=O)c3ccc(C)cc3)cn(Cc3cccc(C)c3)c2cc1OC,16µM*,?,16µM*,9%
COc1ccccc1Nc1ccc(NS(=O)(=O)c2ccc(C(C)=O)cc2)cc1,16µM*,nt,-19%,nt
CCn1c(=S)sc2c(=O)n(CC(=O)Nc3ccccc3C(F)(F)F)c(C)nc21,?,0%,-23%,45µM*
c1ccc2c(c1)nc(CN1CCOCC1)n1c3ccccc3nc21,16µM*,-20%,13µM*,7%
O=C1CCc2cc(S(=O)(=O)Nc3ccncc3)ccc2N1,nt,nt,nt,1%
CC(C)C[C@@H](CC(=O)N[C@H](CC(=O)N[C@@H]1CCCC[C@H]1C(=O)N[C@H](CC(=O)N[C@@H](CCC(=O)O)CC(=O)O)Cc1c[nH]c2ccccc12)C(C)C)NC(=O)[C@@H]1CCCC[C@H]1N,nt,nt,nt,11%
CCOC(=O)Cn1nnnc1C(CC)N(Cc1ccccc1)Cc1cc2cc(C)ccc2[nH]c1=O (centres undefined),-29%,-4%,?,-2%
O=C(CN1CCc2ccccc2C1)Nc1cc(S(=O)(=O)N2CCOCC2)ccc1N1CCCC1,?,-4%,15µM*,11%
C[C@H](CO)N1C[C@H](C)[C@@H](CN(C)S(=O)(=O)c2ccc(F)cc2)Oc2ccc(NC(=O)Nc3ccccc3)cc2C1=O,15µM*,0%,?,0%
N#CCCN(Cc1cccnc1)C(=S)NC(=O)C1CC1,nt,nt,nt,0%
Cn1c(=O)c2c(nc(N3CCCCCC3)n2CCSc2nc3ccccc3o2)n(C)c1=O,23µM*,2%,7.3µM*,-7%
O=C1Nc2ccccc2C(=O)C1(Cl)Cc1ccccc1 (centres undefined),5.2µM*,-15%,6.5µM*,8%
O=c1[nH]c2ccccc2cc1CN(c1ccccc1)S(=O)(=O)c1ccccc1,-13%,32µM*,-24%,5%
COc1ccc(-n2nc3c(c2NC(=O)COc2ccccc2OC)CS(=O)(=O)C3)cc1,-6%,2%,-14%,nt
COc1ccccc1NC(=O)CN(c1ccc(C(C)C)cc1)S(=O)(=O)c1c(C)noc1C,23µM*,0%,18µM*,5%
O=c1oc2ccccc2nc1/C=C(O)/C=C\c1ccccc1,23µM*,1%,15µM*,6%
N#Cc1ccc(-c2ccco2)nc1SCc1ccccc1,?,10µM*,?,nt
O=C(Nc1ccccc1Cl)c1ccccc1,-1%,nt,2%,0%

# Compound activity deposited in PubChem BioAssay by National Center for Advancing Translational Sciences (NCATS).
